Experimental findings from the supplement of paper PMC11001985 are described below.

Unmarked numbers belong to inactive results.

UniProt Q9BUQ8, sequence (Q9BUQ8 whole entry): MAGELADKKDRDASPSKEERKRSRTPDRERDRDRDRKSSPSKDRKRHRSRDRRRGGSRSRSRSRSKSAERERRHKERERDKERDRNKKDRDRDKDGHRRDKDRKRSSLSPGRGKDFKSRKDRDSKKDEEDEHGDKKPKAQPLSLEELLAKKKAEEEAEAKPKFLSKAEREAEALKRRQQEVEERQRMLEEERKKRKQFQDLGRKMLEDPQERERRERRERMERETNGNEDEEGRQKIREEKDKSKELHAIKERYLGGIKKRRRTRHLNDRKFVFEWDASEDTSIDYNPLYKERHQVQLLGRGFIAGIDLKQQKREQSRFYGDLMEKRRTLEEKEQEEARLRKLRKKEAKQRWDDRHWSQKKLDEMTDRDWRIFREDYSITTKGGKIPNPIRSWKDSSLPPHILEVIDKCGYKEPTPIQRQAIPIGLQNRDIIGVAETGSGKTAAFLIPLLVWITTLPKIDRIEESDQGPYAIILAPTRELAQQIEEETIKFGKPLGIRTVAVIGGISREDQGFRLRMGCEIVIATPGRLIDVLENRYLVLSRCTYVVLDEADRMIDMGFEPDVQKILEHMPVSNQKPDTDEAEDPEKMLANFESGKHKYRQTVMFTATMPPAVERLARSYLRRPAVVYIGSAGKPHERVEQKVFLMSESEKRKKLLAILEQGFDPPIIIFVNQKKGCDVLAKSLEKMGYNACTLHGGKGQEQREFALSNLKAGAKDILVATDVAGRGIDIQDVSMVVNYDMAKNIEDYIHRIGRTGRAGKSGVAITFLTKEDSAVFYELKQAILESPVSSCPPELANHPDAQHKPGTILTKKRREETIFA
UniProt P52272, sequence (P52272 whole entry): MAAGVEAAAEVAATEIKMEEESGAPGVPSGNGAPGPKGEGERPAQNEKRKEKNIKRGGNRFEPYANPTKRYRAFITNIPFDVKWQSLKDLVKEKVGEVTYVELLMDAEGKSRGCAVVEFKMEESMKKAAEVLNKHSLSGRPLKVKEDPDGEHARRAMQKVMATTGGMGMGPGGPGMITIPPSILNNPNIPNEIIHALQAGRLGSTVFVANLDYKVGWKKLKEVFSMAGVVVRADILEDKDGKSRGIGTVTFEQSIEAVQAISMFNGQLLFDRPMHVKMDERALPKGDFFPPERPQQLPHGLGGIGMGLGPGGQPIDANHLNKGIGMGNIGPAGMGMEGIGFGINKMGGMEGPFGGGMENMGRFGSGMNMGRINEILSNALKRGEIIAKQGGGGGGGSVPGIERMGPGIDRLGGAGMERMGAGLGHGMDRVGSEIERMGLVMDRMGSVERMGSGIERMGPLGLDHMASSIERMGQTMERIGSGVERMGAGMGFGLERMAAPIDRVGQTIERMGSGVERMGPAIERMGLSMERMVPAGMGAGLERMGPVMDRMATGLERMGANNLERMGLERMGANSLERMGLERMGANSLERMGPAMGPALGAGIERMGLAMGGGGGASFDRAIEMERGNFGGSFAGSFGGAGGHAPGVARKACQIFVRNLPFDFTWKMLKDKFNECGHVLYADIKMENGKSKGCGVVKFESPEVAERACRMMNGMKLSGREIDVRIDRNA
UniProt P34897, sequence (P34897 whole entry): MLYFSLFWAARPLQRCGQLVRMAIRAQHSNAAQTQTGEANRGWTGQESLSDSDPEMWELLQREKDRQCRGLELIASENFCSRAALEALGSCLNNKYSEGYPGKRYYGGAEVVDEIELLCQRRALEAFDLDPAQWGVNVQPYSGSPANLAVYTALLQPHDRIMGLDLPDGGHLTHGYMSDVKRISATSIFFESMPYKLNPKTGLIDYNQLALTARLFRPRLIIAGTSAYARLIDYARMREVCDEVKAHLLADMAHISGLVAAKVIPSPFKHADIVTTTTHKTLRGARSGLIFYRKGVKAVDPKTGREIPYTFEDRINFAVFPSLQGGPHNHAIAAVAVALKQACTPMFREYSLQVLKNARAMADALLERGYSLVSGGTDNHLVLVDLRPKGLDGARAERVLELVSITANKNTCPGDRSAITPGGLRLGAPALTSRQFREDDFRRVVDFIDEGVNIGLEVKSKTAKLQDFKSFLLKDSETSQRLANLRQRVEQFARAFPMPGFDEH
UniProt P29401, sequence (P29401 whole entry): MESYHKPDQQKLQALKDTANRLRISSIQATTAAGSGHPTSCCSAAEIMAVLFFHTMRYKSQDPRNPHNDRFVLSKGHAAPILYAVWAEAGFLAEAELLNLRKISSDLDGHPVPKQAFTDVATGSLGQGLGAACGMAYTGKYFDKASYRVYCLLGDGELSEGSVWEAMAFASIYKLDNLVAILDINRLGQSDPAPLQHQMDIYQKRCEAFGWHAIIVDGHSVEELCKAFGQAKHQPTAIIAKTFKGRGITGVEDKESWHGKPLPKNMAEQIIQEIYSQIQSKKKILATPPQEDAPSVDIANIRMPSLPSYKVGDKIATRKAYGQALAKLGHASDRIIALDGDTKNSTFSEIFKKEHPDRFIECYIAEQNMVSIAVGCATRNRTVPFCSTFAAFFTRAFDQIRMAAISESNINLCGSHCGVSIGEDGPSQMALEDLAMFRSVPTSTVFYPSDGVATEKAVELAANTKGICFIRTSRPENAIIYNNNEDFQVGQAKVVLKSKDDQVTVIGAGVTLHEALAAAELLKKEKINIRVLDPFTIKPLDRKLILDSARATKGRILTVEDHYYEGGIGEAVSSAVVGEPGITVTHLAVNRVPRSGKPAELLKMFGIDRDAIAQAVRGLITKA
UniProt P17844, sequence (P17844 whole entry): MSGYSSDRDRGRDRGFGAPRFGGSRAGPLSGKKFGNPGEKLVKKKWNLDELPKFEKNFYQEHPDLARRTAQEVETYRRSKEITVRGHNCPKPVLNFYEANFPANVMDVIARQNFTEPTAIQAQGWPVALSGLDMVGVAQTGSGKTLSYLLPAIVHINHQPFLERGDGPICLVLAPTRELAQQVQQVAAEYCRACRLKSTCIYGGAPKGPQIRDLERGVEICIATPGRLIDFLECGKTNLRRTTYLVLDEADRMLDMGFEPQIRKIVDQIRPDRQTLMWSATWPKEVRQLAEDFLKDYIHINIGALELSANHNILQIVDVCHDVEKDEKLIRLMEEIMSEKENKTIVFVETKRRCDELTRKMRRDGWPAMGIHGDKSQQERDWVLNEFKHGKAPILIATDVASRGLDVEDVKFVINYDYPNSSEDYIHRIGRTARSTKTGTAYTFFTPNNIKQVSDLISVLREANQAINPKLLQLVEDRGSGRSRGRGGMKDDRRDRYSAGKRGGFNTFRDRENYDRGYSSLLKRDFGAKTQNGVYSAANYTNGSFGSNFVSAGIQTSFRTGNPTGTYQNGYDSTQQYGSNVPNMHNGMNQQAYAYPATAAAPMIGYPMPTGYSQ
UniProt P08183, sequence (P08183 whole entry, looked up): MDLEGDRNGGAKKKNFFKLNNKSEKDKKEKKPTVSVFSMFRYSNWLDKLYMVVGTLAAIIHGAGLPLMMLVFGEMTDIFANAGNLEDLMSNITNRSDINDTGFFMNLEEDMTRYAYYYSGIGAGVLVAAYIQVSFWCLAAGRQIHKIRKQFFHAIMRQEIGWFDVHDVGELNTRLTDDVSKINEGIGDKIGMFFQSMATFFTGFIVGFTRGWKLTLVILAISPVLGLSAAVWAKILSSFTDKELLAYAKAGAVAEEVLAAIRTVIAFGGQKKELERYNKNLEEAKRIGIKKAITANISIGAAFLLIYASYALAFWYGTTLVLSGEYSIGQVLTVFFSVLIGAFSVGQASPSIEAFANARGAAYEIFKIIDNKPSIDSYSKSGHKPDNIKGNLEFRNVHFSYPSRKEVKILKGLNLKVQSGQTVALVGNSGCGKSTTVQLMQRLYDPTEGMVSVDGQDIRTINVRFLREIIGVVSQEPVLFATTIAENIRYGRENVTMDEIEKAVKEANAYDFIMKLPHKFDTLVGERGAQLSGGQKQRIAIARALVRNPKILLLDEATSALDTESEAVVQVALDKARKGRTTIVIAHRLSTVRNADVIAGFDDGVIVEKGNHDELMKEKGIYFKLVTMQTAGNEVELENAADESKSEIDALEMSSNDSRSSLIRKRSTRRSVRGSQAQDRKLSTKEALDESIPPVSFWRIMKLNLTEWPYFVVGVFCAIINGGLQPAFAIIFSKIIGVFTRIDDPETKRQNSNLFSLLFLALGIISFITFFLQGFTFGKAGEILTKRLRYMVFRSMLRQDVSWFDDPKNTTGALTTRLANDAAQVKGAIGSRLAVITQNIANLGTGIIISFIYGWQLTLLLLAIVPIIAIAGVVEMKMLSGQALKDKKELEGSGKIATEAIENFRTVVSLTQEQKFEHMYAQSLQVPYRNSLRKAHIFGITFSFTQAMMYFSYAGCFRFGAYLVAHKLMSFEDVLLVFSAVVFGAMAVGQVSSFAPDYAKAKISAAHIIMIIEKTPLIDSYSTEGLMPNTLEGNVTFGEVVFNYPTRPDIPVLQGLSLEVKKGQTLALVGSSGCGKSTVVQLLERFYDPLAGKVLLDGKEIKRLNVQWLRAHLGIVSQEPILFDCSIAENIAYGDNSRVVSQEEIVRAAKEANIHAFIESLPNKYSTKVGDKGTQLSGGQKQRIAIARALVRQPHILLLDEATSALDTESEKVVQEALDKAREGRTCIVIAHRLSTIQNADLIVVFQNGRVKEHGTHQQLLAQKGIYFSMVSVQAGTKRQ
UniProt P41221, sequence (P41221 whole entry): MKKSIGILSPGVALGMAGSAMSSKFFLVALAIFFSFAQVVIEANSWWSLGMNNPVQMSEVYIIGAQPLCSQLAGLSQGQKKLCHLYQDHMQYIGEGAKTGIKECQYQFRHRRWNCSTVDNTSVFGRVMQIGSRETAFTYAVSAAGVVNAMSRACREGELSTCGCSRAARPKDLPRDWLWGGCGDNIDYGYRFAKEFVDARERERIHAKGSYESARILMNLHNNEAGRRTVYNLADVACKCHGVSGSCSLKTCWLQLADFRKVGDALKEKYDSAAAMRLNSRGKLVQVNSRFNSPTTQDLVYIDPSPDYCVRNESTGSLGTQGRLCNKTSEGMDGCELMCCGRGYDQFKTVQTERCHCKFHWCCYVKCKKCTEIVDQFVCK

Compound in the test: C#CCNC(=O)CCSSCCC(=O)NCCc1ccc(C=O)c(C=O)c1
The test can be described thus: lysine labeling ratio R10:1 (500 µM / 50 µM probe), SILAC-ABPP in living cells; higher = lower intrinsic lysine reactivity toward the probe, active = 2 or less. Conditions: HeLa; probe concentrations 500 vs 50 µM. The procedure, abridged: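 With forward and reverse label swaps, light and heavy SILAC HeLa cells, alive and in PBS at room temperature, were exposed to either 500 µM or 50 µM of an alkyne-tagged lysine probe bearing a disulfide link. After mixing, lysates were clicked to biotin-azide, cut with trypsin, pulled down on neutravidin, freed with DTT, alkylated and analysed on a TIMS-TOF Pro by LC-MS/MS. The per-lysine value R is the median over forward and reverse replicates of the filtered median high-probe/low-probe MS1 peptide ratio. It is capped at 20.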
In the case of “IGF2R (lysine site: K1285) (UniProt P11717)”, the “lysine labeling ratio R10:1” value was 0.936 (active).
For “ERLIN2 (lysine site: K205) (UniProt O94905)”, the “lysine labeling ratio R10:1” value was 3.71.
Take “UGT8 (lysine site: K195) (UniProt Q16880)”: the “lysine labeling ratio R10:1” value is 1.49 (active).
Take UniProt O43865 (lysine site: K302): the “lysine labeling ratio R10:1” value is 1.25 (active).
Take “DDX5 (lysine site: K470) (UniProt P17844)”: the “lysine labeling ratio R10:1” value was 4.7.
For “FOLR1 (lysine site: K41) (UniProt P15328)”, the “lysine labeling ratio R10:1” value was 1.41 (active).
Then “HNRNPM (lysine site: K716) (UniProt P52272)”, with 1.35 (active); and “TUFM (lysine site: K91) (UniProt P49411)”, with 2.38.
In the case of “FAT4 (lysine site: K1251) (UniProt Q6V0I7)”, the “lysine labeling ratio R10:1” value was 1.62 (active).
Regarding UniProt P60709 (lysine site: K18), the “lysine labeling ratio R10:1” value was 4.98.
Consider “FLNA (lysine site: K1824) (UniProt P21333)”, for which the “lysine labeling ratio R10:1” value was 5.16.
As for “SHMT2 (lysine site: K409) (UniProt P34897)”, the “lysine labeling ratio R10:1” value is 2.98.
Turning to “EGFR (lysine site: K327) (UniProt P00533)”, the “lysine labeling ratio R10:1” value is 5.84.
“IGF1R (lysine site: K892) (UniProt P08069)”: the “lysine labeling ratio R10:1” value is 3.9.
With “ITGB5 (lysine site: K519) (UniProt P18084)” the figure was 0.882 (active); with UniProt Q15149 (lysine site: K1921), 1.36 (active).
Take UniProt P46781 (lysine site: K52): the “lysine labeling ratio R10:1” value was 2.39.
Regarding UniProt Q9HDC9 (lysine site: K356), the “lysine labeling ratio R10:1” value is 2.37.
As to “IGSF3 (lysine site: K884) (UniProt O75054)”, the “lysine labeling ratio R10:1” value is 4.12.
As for “HSPA9 (lysine site: K121) (UniProt P38646)”, the “lysine labeling ratio R10:1” value was 1.51 (active).
Consider UniProt P62258 (lysine site: K12), for which the “lysine labeling ratio R10:1” value is 7.18.
As to “CCT2 (lysine site: K284) (UniProt P78371)”, the “lysine labeling ratio R10:1” value is 1.69 (active).
“VASN (lysine site: K154) (UniProt Q6EMK4)”: the “lysine labeling ratio R10:1” value is 1.64 (active).
In the case of “PTPRS (lysine site: K897) (UniProt Q13332)”, the “lysine labeling ratio R10:1” value was 2.19.
Then “NUMA1 (lysine site: K573) (UniProt Q14980)”, with 1.46 (active); and “ALDOC (lysine site: K111) (UniProt P09972)”, with 6.08.
With “WNT5A (lysine site: K171) (UniProt P41221)”, the “lysine labeling ratio R10:1” value is 3.57.
Regarding “TXNDC5 (lysine site: K429) (UniProt Q8NBS9)”, the “lysine labeling ratio R10:1” value was 0.74 (active).
Then “NEGR1 (lysine site: K231) (UniProt Q7Z3B1)”, with 0.868 (active).
Take “PPIB (lysine site: K181) (UniProt P23284)”: the “lysine labeling ratio R10:1” value is 3.57.
Turning to “TKT (lysine site: K310) (UniProt P29401)”, the “lysine labeling ratio R10:1” value is 7.45.
As to “DDX23 (lysine site: K204) (UniProt Q9BUQ8)”, the “lysine labeling ratio R10:1” value was 0.85 (active).
Then “DDX23 (lysine site: K196) (UniProt Q9BUQ8)”, with 1.64 (active); and “EZR (lysine site: K400) (UniProt P15311)”, with 6.03.
For “HSPA5 (lysine site: K96) (UniProt P11021)”, the “lysine labeling ratio R10:1” value is 1.44 (active).
Then “ABCB1 (lysine site: K748) (UniProt P08183)”, with 1.52 (active); and “NOTCH2 (lysine site: K1353) (UniProt Q04721)”, with 7.44.
On to “LAMB1 (lysine site: K1757) (UniProt P07942)”, for which the “lysine labeling ratio R10:1” value was 5.94.
On to “M6PR (lysine site: K50) (UniProt P20645)”, for which the “lysine labeling ratio R10:1” value was 2.84.
As to “RAB2A (lysine site: K131) (UniProt P61019)”, the “lysine labeling ratio R10:1” value is 1.7 (active).
